Screening data: PubChem, National Center for Advancing Translational Sciences (NCATS)
SW480 rerep – A quantitative high throughput screen for small molecules that induce DNA re-replication in SW480 colon adenocarcinoma cells. actives 1.8% (n = 340,000). Potency, µM (highest dose often 46.1 µM), for inactives: top-dose re-replication activation, actives largely listed as activators. SW480 DNA re-replication, Hoechst DNA content imaging, 48 h; note: potency is the fitted concentration of half-maximal effect; % of control where 0% means no effect; nearly all actives have a fitted effect of over 55% in size
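Image-based DNA-content assay: after two days of treatment, nuclei were labelled with the DNA dye Hoechst and imaged, and hits were compounds raising the count of nuclei showing high fluorescence intensity.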
MCF10A rereplic – A quantitative high throughput screen for small molecules that induce DNA re-replication in MCF 10a normal breast cells | MCF 10A DNA re-replication, Hoechst nuclear intensity, 48 h | Potency, µM (titrated, usually from 46.1 µM), for the others: at the top dose activity, positive = re-replication, usual class: activators | actives 2.9% (n = 350,000) | AID 624296, 2012; note: potency is the fitted concentration of half-maximal effect; % of control where 0% means no effect; nearly all actives have a fitted effect of over 50% in size
RORgamma inh – qHTS for inhibitors of ROR gamma transcriptional activity | Nuclear receptor ROR-gamma (Mus musculus), P51450 | Drosophila S2 Gal4-RORgamma UAS-luciferase reporter, 20 h | Potency, µM (top dose mostly 53.6 µM), without a hit: at the top dose activity change, negative = inhibition, actives largely listed as inhibitors | actives 5.4% (n = 310,000) | AID 2551, 2010; note: potency is the fitted concentration of half-maximal effect; % is set by controls: 0 for no effect and ±100 for the full control effect; nearly all actives have a fitted effect of over 60% in size
Target sequence (P51450 whole entry, looked up, the tested form may be a part): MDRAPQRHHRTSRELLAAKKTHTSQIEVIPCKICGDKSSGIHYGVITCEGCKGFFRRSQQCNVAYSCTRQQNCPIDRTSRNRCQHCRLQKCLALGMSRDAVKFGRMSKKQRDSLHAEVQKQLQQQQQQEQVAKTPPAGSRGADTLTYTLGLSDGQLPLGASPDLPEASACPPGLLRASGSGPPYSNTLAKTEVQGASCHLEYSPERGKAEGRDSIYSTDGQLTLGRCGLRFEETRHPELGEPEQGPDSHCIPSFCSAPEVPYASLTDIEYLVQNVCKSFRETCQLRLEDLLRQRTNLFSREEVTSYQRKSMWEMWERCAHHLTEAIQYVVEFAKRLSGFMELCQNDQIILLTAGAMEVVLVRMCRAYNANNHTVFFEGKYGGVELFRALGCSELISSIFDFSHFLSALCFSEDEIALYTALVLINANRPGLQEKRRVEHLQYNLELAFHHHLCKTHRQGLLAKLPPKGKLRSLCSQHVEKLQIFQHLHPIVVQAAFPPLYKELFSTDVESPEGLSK
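A Gal4/UAS one-hybrid system in insect cells: metallothionein-promoter Gal4–ROR gamma fusion plus Photinus luciferase reporter. Copper sulfate 700 uM final, 20 hr ambient incubation, luminescent detection after 10 min with reagent.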
VP16 counter – VP16 counterscreen qHTS for inhibitors of ROR gamma transcriptional activity; actives 3.5% (n = 310,000); Drosophila S2 Gal4-VP16 UAS-luciferase, luminescence, 20 h; AID 2546, 2010; Potency, µM (doses to about 53.6 µM), for inactives: at the top dose activity, negative = inhibition, hits mostly inhibitors;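 note: Gal4-VP16 expression switched on by copper sulfate through the metallothionein promoter; potency is the fitted concentration of half-maximal effect; % is set by controls: 0 for no effect and ±100 for the full control effect; nearly all actives have a fitted effect of over 50% in size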
IL1B secr inh – qHTS for Inhibitors of Inflammasome Signaling: IL-1-beta AlphaLISA Primary Screen; THP-1 LPS/ATP IL-1B secretion, AlphaLISA, 16 h; hits give low values; activity change, % at 57.5 µM; actives 4.7% (n = 360,000); AID 743279, 2014; in the data active = activity change below about -50%; inconclusive = mostly about -30% to -49%; note: % is set by controls: 0 for no effect and ±100 for the full control effect
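Secreted IL-1B measured by AlphaLISA bead assay after 16 h compound exposure of THP-1 cells; compounds (final up to 57.5 uM) added 1 h before LPS (250 ng/mL) and ATP (1.25 mM) stimulation; lower signal means less secretion.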
Starred values were filed as active, the others as inactive; i = inactive; ? = inconclusive; . = no result given; [ ] = remark or other dose. Shown are actives, neighbours in structure and some others; about 11% of the full set was active somewhere. Unless noted, calls come from the whole dose curve; as a rule, active = well fitted curve in the direction sought with a large enough effect; inconclusive = small, poorly fitted or top-dose-only effect, or another doubt; inactive = no such curve, though single readings can be large; an effect the other way counts as inactive or inconclusive.

SMILES	SW480 rerep	MCF10A rereplic	RORgamma inh	VP16 counter	IL1B secr inh
CCn1c(COc2ccccc2)nc2ccccc21	5%	17%	?	?	-19
COc1ccccc1C(=O)Nc1nc2ccccc2[nH]1	5%	-3%	0.25µM*	0.5µM*	-25
COC(=O)/C(=C(/F)Sc1cc(C)c(O)c(C)c1)C(F)(F)F	?	26µM*	11%	5%	-7
CCOc1ccc(NC(=O)c2cc3cc4ccc(OC)cc4nc3o2)cc1	?	12µM*	-1%	2%	-4
Cc1ccc(OCC(=O)N/N=C/c2cccc3cccnc23)cc1	?	0%	16µM*	?	99
Cn1c(CSCc2ccccc2Cl)n[nH]c1=S	-1%	-12%	-14%	-9%	-7
Cc1cccc(NC(=O)C2CCCN(S(=O)(=O)c3cccc4nsnc34)C2)c1 (centres undefined)	?	15µM*	15%	-8%	0
COc1cc(CNc2ncnc3c2ncn3[C@H]2CN(Cc3cccc(C(F)(F)F)c3)C[C@@H](CO)O2)cc(OC)c1OC	.	.	.	.	5
c1ccc(CCNCCCOc2cccc3ccccc23)cc1	?	?	-2%[1.91 µM]	-10%	-101*
O=C(/C=C/c1ccc(Br)cc1)c1ccco1	?	?	?	11µM*	-108*
C=CCN=C1S/C(=C/c2cccc([N+](=O)[O-])c2)C(=O)N1CC=C	0%	12%	4%	14%	1
Cc1ccc(CN2CCC(CNC(=O)Nc3ccccc3F)CC2)cc1	-13%	15%	-11%	-3%	-53*
COc1cc(=O)[nH]c(SCC(=O)Nc2nc3c(s2)CCCC3)n1	-3%	0%	29%	-8%	44
CCc1cc2c(=O)c(-c3nc4ccccc4n3C)c(COCC(=O)O)oc2cc1O	?	4%	26%	-11%	0
CCCCN(CC)S(=O)(=O)c1ccc(C(=O)N=c2sc3cc(NC(C)=O)ccc3n2C)cc1	7.3µM*	10µM*	?	-28%	-6
Cc1cccc(/C=C/C(=O)c2ccc(N3CCOCC3)cc2)c1	-2%	?	?	1%	.
CSc1ccccc1NC(=O)CN(C)Cc1ccc(Br)cc1	3%	?	0%	-2%	?
CC(C)N(c1ccccc1)c1ccc(NC(=O)CCl)cc1	?	?	?	?	-100*
COC(=O)C1=C(C)N(c2cc(C)cc(C)c2)/C(=C/c2ccc(O)cc2)C1=O	?	?	?	?	-57*
Cc1cccc2sc(N(CCCN(C)C)C(=O)c3ccc(Cl)s3)nc12	3%	9%	?	?	-62*
COc1ccccc1OCC(=O)Nc1cc(C(F)(F)F)ccc1-n1cncn1	-6%	10%	.	.	-4
CN1CCN(Cc2cc(COCc3ccccc3)c3cccnc3c2O)CC1	6.3µM*	?	2µM*	1.3µM*	-97*
O=c1cc(O)cc2n1CCC2	.	.	.	.	14
COc1ccc(C(=O)N/N=C/c2ccccc2OC(=O)c2ccccc2)cc1	?	?	3.5µM*	5µM*	117
CCCCn1nnnc1SCC(=O)Nc1sc2c(c1C#N)CCCC2	3%	11µM*	?	8%	-23
CCN(CC)CCC(=O)N1c2ccccc2Sc2ccc(C(F)(F)F)cc21	?	?	-1%	-4%	.
CC1CCN(c2nc3ccc(C(=O)O)cc3s2)CC1	-166%	1%	0.89µM*	1.4µM*	11
